Assay results as given in publication PMC4336329 (PLoS ONE, 2015).
Among all 310,000 compounds or so, about 14,000 (4.5%) showed an effect of 50% or more. The effect is printed as a negative number. Only a selection was taken, and strong results are over-represented in it overall.

Target: human ether-à-go-go-related gene (hERG) potassium channel (human, UniProt Q12809)
Assay: primary screen, population patch clamp on CHO cells stably expressing hERG; higher = less effect of the substance
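Note: peak tail current of the secondary pulse compared with the same well before compound.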

Sequence of human ether-à-go-go-related gene (hERG) potassium channel (Q12809 whole entry, looked up): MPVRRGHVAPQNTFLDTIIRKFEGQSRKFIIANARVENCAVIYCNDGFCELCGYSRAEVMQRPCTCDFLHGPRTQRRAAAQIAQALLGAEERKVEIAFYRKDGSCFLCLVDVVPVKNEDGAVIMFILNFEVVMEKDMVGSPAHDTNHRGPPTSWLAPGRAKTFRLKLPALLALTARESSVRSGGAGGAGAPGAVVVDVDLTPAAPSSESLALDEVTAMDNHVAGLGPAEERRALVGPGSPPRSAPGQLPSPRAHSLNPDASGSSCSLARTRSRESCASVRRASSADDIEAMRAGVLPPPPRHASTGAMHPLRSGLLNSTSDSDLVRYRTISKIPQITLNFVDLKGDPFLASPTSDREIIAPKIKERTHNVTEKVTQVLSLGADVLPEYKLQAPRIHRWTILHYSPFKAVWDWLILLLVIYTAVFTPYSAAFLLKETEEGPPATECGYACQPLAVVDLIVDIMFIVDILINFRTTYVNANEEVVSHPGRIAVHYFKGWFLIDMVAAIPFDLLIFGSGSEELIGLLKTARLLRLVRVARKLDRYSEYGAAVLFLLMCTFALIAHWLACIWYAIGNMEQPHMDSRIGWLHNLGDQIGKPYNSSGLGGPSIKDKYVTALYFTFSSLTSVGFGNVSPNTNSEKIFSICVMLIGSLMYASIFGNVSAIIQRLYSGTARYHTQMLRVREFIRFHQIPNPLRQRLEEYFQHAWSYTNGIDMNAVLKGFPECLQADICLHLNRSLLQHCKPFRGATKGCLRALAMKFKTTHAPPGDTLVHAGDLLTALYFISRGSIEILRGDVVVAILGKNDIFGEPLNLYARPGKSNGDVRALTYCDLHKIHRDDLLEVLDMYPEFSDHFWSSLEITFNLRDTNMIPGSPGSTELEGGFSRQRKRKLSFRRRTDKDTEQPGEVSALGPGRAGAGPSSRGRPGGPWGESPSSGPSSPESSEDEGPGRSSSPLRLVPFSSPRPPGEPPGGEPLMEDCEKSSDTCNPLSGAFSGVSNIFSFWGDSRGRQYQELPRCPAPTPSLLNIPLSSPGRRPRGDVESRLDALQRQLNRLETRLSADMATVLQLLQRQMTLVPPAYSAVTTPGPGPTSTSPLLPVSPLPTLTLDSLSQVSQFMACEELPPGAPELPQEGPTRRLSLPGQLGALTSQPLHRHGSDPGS

Row | SMILES | hERG current change (%, negative = inhibition) at 10uM
1 | CCCc1nnc(NC(=O)CC(C)c2ccccc2)s1 (stereo not shown) | 2.66%
2 | Cc1nn(C)c(C)c1CNC(=O)Nc1ccc2c(c1)OCO2 | 12%
3 | COc1ccc(CCNC(=O)C(C)n2nc(C)c3c(C)n(-c4ccc(C)cc4)nc3c2=O)c(OC)c1 (stereo not shown) | -58.6%
4 | CC(=O)Nc1ccc(NC(=O)C2CCCN(c3ncccn3)C2)cc1 (stereo not shown) | 2.63%
5 | O=C(Cn1c(=O)n(CCC(=O)N2CCCCC2)c(=O)c2sccc21)NCc1ccccc1 | 5.68%
6 | Cc1ccc(-c2nnc(OCc3cccnc3)c3ccccc23)cc1 | -75.7%
7 | Cc1ccc(C)c(NC(=S)NCCN(C2CCCCC2)C2CCCC2)c1 | -68.5%
8 | CCCCn1c(O)c(C(C)=NCCc2c[nH]c3ccccc23)c(=O)[nH]c1=O | -16%
9 | CCN(CC)CCCNc1nc(-c2ccccc2)nc2ccccc12.Cl | -61.4%
10 | CCc1ccc(NC(=O)CN2CC(c3ccccc3)CC2=O)cc1 (stereo not shown) | -27.6%
11 | Cc1ccc(N2CC(C(=O)Nc3ccc(S(=O)(=O)N4CCCC4)cc3)CC2=O)cc1C (stereo not shown) | 6.52%
12 | Cc1ccc(NC(=O)C2(c3ccccc3)CCOCC2)cc1 | 9.1%
13 | CCN1CCN(c2ccc(S(=O)(=O)N3CCCCC3)cc2NC(=O)/C=C/c2ccc(F)cc2)CC1 | -48.1%
14 | CCCN1C2=NCCN2c2cc(C)c(C)cc21.Cl | -30.7%
15 | O=C1C[C@H](NC(=O)OCc2ccccc2)CO1 | 6.32%
16 | CC1CN(C(=O)CCC(=O)NCc2ccccc2)c2ccccc2O1 (stereo not shown) | 0.256%
17 | CCc1c(C)nc2ncnn2c1Nc1ccccc1C | -34.1%
18 | COc1cc(Cl)c(CN2CCCC(CO)(Cc3cccc(Cl)c3)C2)cc1OC (stereo not shown) | -45.6%
19 | CC(=O)c1cc(Cc2csc(C(C)=O)c2)cs1 | 2.75%
20 | Cc1csc2ncc(C(=O)N3CCc4ccccc43)c(=O)n12 | 15.1%
21 | COc1ccc(OC)c(N(CC(=O)Nc2cccnc2)S(=O)(=O)c2ccc(OC)c(OC)c2)c1 | -17.9%
22 | Cc1ccc(C(=O)CC2(O)C(=O)N(CN3CCOCC3)c3ccccc32)cc1 (stereo not shown) | -2.38%
23 | COc1ccc(NC(=O)CN(C)C2CCCCC2)cc1Cl | -55%
24 | COc1ccc(C(CCN2CCCC2)c2c(OC)cc(OC)c3c(-c4ccccc4)cc(=O)oc23)cc1 (stereo not shown) | -52.7%

Row | SMILES | hERG current change (%, negative = inhibition) at 10uM
25 | O=C(Cc1ccc(Cl)cc1)Nc1ccc(C(=O)N2CCCCC2)cc1 | 14.5%
26 | CCN(CC)CCCC(C)NC(=O)c1cccc(S(=O)(=O)N2CCc3ccccc32)c1.Cl (stereo not shown) | -58.5%
27 | CCOC(=O)c1ccc(NC(=O)N2CCN(c3cccc(OC)c3)CC2)cc1 | -16.5%
28 | COc1ccccc1NC(=O)N1CCN(c2cccc(C(F)(F)F)c2)CC1 | -76.6%
29 | CC(=O)Nc1ccc(N(C(=O)CNC(=O)c2cccs2)C(C(=O)NCC2CCCO2)c2ccccc2)cc1 (stereo not shown) | 13.2%
30 | O=C(COC(=O)c1ccccc1NC(=O)c1ccco1)NC1CCS(=O)(=O)C1 (stereo not shown) | -2.03%
31 | Clc1ccc(C(Cn2ccnc2)OCc2c(Cl)cccc2Cl)c(Cl)c1 (stereo not shown) | -32%
32 | O=C(C1=C[C@@H](c2ccc(C(F)(F)F)cc2)C[C@@H](OCCCCO)O1)N1CCN(Cc2ccc3c(c2)OCO3)CC1 | -68.8%
33 | Cc1ccc(C(=O)O/N=C(\N)c2ccccn2)c(C)c1 | -3.86%
34 | COc1ccc(C(=O)N/C(=C/c2cccnc2)C(=O)NCc2ccco2)cc1OC | 9.12%
35 | Cc1ccc(-n2c(=O)[nH]c3c(oc4ccccc43)c2=O)cc1 | -0.961%
36 | CC(=O)Nc1ccc(NC(=O)C(C)Sc2n[nH]c(=O)n2Cc2ccccc2)cc1 (stereo not shown) | 16%
37 | O=c1c(Cl)c(N2CCOCC2)cnn1-c1ncc(C(F)(F)F)cc1Cl | 5.44%
38 | COc1cccc(C(=O)NCCCn2ccnc2)c1 | 7.29%
39 | O=c1nc2ccccc2c2n1CC(CN1CCN(c3ccc(F)cc3)CC1)N2 (stereo not shown) | -68.6%
40 | C#CCOCCOCCOCCNc1nc(N2CCOCC2)nc(N2CCN(C(=O)CCCCCCCCCCNC(=O)[C@H](CO)n3cc(CCCSC)nn3)CC2)n1 | -0.214%
41 | CCc1c(C)[nH]c2nc3ccccc3n2c1=O | 4.86%
42 | Nc1c(Cl)ncnc1N/N=C/c1ccc2ccccc2n1 | -11.7%
43 | C/C(=N\NC1=NCCN1)c1ccc(N)c([N+](=O)[O-])c1 | -15.2%
44 | CCOC(=O)N1CCN(C(=O)CSc2nc3c([nH]c4ccccc43)c(=O)n2CC)CC1 | -13.8%
45 | CCCCn1c(O)c(C(C)=NC(C)c2ccccc2)c(=O)[nH]c1=O (stereo not shown) | -22.3%
46 | O=[N+]([O-])c1cccc(Cl)c1NCCNc1ncc(C(F)(F)F)cc1Cl | 15.6%
47 | O=C(N1CCC(n2nc(-c3ccccc3)oc2=O)CC1)C1(c2ccccc2)CC1 | -17.5%
48 | Cc1nnc(NC(=O)c2ccc(-c3ccc([N+](=O)[O-])cc3)o2)s1 | -11.7%

Row | SMILES | hERG current change (%, negative = inhibition) at 10uM
49 | O=C(Nc1ccccc1Oc1cccnc1)C1CCCN(C/C=C/c2ccc(F)cc2)C1 (stereo not shown) | -76.9%
50 | O=C(NCCc1c[nH]c2ccccc12)C1CCN(S(=O)(=O)c2ccccc2)CC1 | -17.1%
51 | N#Cc1ccc(S(=O)(=O)N2CCC(N3CCCCC3)CC2)cc1 | -58.3%
52 | O=C(O)CCc1n[nH]c(=S)[nH]c1=O | 5.81%
53 | Cc1csc(NC(=O)CSc2nnc(-c3ccccn3)n2-c2ccc(C)c(C)c2)n1 | -78.5%
54 | O=S(=O)(c1ccc(Cl)cc1)N1CCCN(c2nc3ccc(Cl)cc3s2)CC1 | 11.8%
55 | COc1cc(OC)c(NC(=O)CCNC(=O)Cn2cnc3ccccc3c2=O)cc1Cl | -0.133%
56 | CCOC(=O)C(C)NC(=O)c1cn(-c2ccc(OC)cc2)c(=O)c2ccccc12 (stereo not shown) | 5.7%
57 | Cc1nnc2c(SC(C)C)nc3ccccc3n12 | -77.2%
58 | C[C@H]1CC[C@H]2C(=O)N3[C@H](c4cccc(N5CCCC5=O)c4)[C@@H](C)CC[C@H]3C(=O)N2[C@@H]1c1cccc(N2CCCC2=O)c1 | -56.3%
59 | COCCn1nnnc1CN(CCc1ccccc1)Cc1cc2ccc(C)cc2[nH]c1=O | -57.2%
60 | COc1ccc(NC(=O)c2oc3ccccc3c2NC(=O)C(C)(C)C)cc1 | 11.3%
61 | Cc1ccccc1S(=O)(=O)Cc1ccc(C(=O)NC2CCCCC2)o1 | -1.84%
62 | COc1ccc2cc(CN(CCc3ccccc3)Cc3nnnn3CC3CCCO3)c(=O)[nH]c2c1 (stereo not shown) | -31.3%
63 | Cc1ccc(NC2=NC(=S)N(CC#N)C23CCCCC3)cc1 | -6.19%
64 | CC1(C)C2CCC1(CS(=O)(=O)N1CCOCC1)C(=O)C2 (stereo not shown) | -1.75%
65 | CCN(C(=O)COC(=O)/C=C/c1ccco1)c1c(N)n(Cc2ccccc2)c(=O)[nH]c1=O | -1.01%
66 | CCCCC/C=C/C1=CC(=O)C[C@H](c2ccc(Cl)cc2)C1 | -47.4%
67 | CC(=O)c1cc2c(C)cc(=O)oc2cc1O | 1.77%
68 | COC(=O)CCC(=O)NC1CC(C)(C)Cc2c1cnn2-c1ccccc1 (stereo not shown) | -12%
69 | CC(C)(C)C(=O)N1CCN(c2ncnc3scc(-c4ccccc4)c23)CC1 | -30%
70 | CCc1cc2c(Nc3ccc(O)cc3)nc(C)nc2s1.Cl | 8.46%
71 | CC1CC(C)(C)N2C(=O)C3(Nc4ccccc4S3)c3cccc1c32 (stereo not shown) | 22.1%
72 | CCN1C(=O)/C(=C/C=C2\N(CC)c3cc(S(=O)(=O)N(C)C)ccc3N2c2ccccc2)SC1=S | 0.17%

Row | SMILES | hERG current change (%, negative = inhibition) at 10uM
73 | CCOc1ccc2nc(NCCNC(=O)C(C)(C)C)c(C)cc2c1 | -46.1%
74 | O=C1C=C(c2cccc3c2oc2ccccc23)CCC1 | -2.35%
75 | CCOC(=O)N1CCC(N2CCN(c3ccccc3)CC2)CC1.Cl | -21.4%
76 | CC(C)(C)CN1CCNC(=O)C1CC(=O)NCCc1ccccc1F (stereo not shown) | 4.25%
77 | COc1ccc(CNc2oc(C)nc2C#N)cc1 | -1.09%
78 | COc1ccc(-n2nc(C(=O)NCC(=O)NCCCN3CC(C)CC(C)C3)c3ccccc3c2=O)cc1Cl (stereo not shown) | -62.3%
79 | CCc1ccc(NC(=S)N(CCCN2CCOCC2)Cc2ccccn2)cc1 | -56.3%
80 | CCn1c(SCC(=O)NC(C)(C)C)nnc1-c1ccoc1C | -18.5%
81 | Cc1ccc(C(C(=O)NCc2ccco2)N(C(=O)CNC(=O)c2cccs2)c2ccc(C)cc2)cc1 (stereo not shown) | 27.3%
82 | O=C(O)CCC(=O)Nc1sc2c(c1C(=O)NC1CCCC1)CCCC2 | 5.76%
83 | O=C(c1cc(-c2ccccc2Cl)on1)N1CCN(C(=O)c2ccco2)CC1 | -44.2%
84 | NS(=O)(=O)c1cccc(NC(=O)COC(=O)CNC(=O)c2ccc(-c3ccccc3)cc2)c1 | 5.77%
85 | Cc1ccc(S(=O)(=O)CCC(=O)OCC(=O)N2c3ccccc3NC(=O)C2(C)C)cc1 | 14%
86 | O=C(Nc1ccnn1C1CCN(Cc2ccccc2)CC1)c1ccccc1Cl | -76.1%
87 | COc1ccc(N2CCN(C(CNS(=O)(=O)c3cccs3)c3cccnc3)CC2)cc1 (stereo not shown) | -72.5%
88 | CCCC1=Nc2cc(C(=O)NCc3ccco3)ccc2Sc2ccccc21 | 1.84%
89 | COc1ccc(S(N)(=O)=O)cc1C(=O)NCC(C)(C)N1CCOCC1 | 8.36%
90 | COc1ccc(-c2nn(CCC#N)cc2C(=O)Nc2ccccc2Br)cc1[N+](=O)[O-] | -39.6%
91 | CCN(CC)C(=O)c1cnn(-c2ccccc2)c1NC(=O)c1ccco1 | -12.8%
92 | C/C(=N/NS(=O)(=O)c1ccc(C)cc1)c1ccc2c(c1)OCO2 | 13%
93 | CC(C)c1ccc(N(CCc2ccccn2)C(=O)C(C)(C)C)cc1 | -5.99%
94 | Cc1ccc2c(Cl)c(C(=O)NCc3cccnc3)sc2c1 | -46.4%
